Measured values reported in PubChem BioAssay AID686948 (National Center for Advancing Translational Sciences (NCATS), 2013).
Calls of active or inactive are those of the source. The call rests on the fitted dose curve; in most records, active means well fitted inhibition curve with a large enough effect; inactive means flat fitted curve, though single readings scatter.

molecular target: Tyrosine-protein kinase Yes (Homo sapiens) (UniProt P07947); assay: qHTS for small molecule inhibitors of Yes1 kinase: Confirmatory screen on the cherrypicks; details: Recombinant Yes1, ADP-Glo luminescence, poly(E4Y) substrate
Sequence (P07947 whole entry, looked up): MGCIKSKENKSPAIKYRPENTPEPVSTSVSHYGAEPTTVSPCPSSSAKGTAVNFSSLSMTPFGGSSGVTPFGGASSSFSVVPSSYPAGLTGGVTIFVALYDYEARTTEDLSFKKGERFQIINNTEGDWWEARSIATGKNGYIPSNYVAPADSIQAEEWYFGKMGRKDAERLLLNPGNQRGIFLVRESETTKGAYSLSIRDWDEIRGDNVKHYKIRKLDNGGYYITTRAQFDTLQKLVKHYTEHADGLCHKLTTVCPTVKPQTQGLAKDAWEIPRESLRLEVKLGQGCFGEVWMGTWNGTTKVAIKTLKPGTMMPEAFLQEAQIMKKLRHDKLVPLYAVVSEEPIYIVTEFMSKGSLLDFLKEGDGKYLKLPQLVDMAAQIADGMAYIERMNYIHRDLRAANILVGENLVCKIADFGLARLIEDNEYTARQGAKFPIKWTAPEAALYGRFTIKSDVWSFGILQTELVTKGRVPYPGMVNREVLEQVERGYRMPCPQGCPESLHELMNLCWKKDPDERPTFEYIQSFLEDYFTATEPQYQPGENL
Description: The Src family of non-receptor protein tyrosine kinases contains nine members, including Yes1, Src, Fyn, Lyn, and […]. These kinases have important roles in a variety of cellular functions, such as cell proliferation, survival, and differentiation. Src, the most well characterized member of this family, has been previously identified as a proto-oncogene. […] In melanoma, it has been shown that Yes1, and not other family members, such as Src, is functionally involved in the malignant phenotype. Additionally, a recent study examining the downregulation of Yes1 by shRNA found significant effects on cell survival/growth for basal-like and Her2-positive breast cancers. Despite the potential for Yes1 to be a target for the above-described cancers, there are very few reports on the identification of potent and selective inhibitors of Yes1 kinase. Antagonists of Yes1 would further elucidate Yes1 biology and help to confirm whether Yes1 is a viable target for therapeutic intervention in a variety of cancers. A compound that inhibits Yes1 could be important for the treatment of various cancers in which Yes1 is highly expressed and can also be used as a tool compound to help further elucidate Yes1 biology. To that end, we have developed a sensitive HTS biochemical assay for Yes1 activity. This assay was screened against several small compound libraries to look for modulators of activity. Inhibition is the desired output for this assay. NIH Molecular Libraries Probe Production Centers Network [MLPCN] NIH Chemical Genomics Center [NCGC] MLPCN Grant: MH084681
Two microliter of Yes1 enzyme (columns 1-2, 5-48; Millipore, Billerica, MA) are dispensed into Greiner, white solid-bottom 1536-well assay plates; columns 3 and 4 receive buffer without Yes1 as a control for maximum inhibition. Compounds (23 nL) are then transferred via Kalypsys pin tool equipped with 1536-pin array (10 nL slotted pins, V&P Scientific, San Diego, CA). The library compounds are in columns 5-48 and columns 1-4 serve as controls with DMSO in columns 1, 3 and 4 and 10 mM 1:3 fold serial of dasatinib in column 2. Following addition of compound and a 20 minute incubation, 1 uL of substrate (ATP and poly-E4Y from Sigma-Aldrich, St. Louis, MO) is added, and the biochemical reaction is allowed to progress for 60 minutes at room temperature. The production of ADP is then quantified by the ADP-Glo Kit (Promega, Madison, WI). First, 2 uL of the first kit reagent is added, and the reaction is incubated for 45 minutes; then, 4 uL of the second kit reagent are added and the reaction is incubated for 30 minutes at which time the luminescence is read on a Viewlux plate reader (Perkin-Elmer, Waltham, MA). The final concentration of reagents in the reaction are 4 nM Yes1, 0.1 mM ATP, 100 uM EGTA, 10 mM MgCl2, 0.3 mg/mL poly(E4Y), 50 mM Tris pH 7.5, 1 mM DTT, 150 mM NaCl, 0.01% Brij-35, and 5% glycerol. Data are normalized to DMSO-treated control columns with (maximum signal) and without (minimum signal) enzyme.

Potency, active:
CC(NCc1ccc2c(c1)nc(NC(=O)c1ccc(-c3cn[nH]c3)s1)n2CC(C)(C)O)C(C)(C)C (stereo unspecified) 1.7 nM
Cc1ccc(C(=O)Nc2cccc(C(F)(F)F)c2)cc1-c1ccc2nc(NCCN3CCOCC3)ncc2c1 0.7 nM
CC(C)Oc1cc(Nc2nc(N[C@@H](C)c3ccc(F)cn3)ncc2Cl)[nH]n1 39.1 nM
CN1CCC(CNc2ccc3ncc(-c4cccc(OC(F)(F)F)c4)n3n2)CC1 2770 nM
NC(=O)Nc1cc(-c2ccc(CN3CCOCC3)c(F)c2)sc1C(=O)N[C@H]1CCCNC1 1.7 nM
CCN(CC)CCOc1ccc(Nc2ncc3cc(-c4c(Cl)cccc4Cl)c(=O)n(C)c3n2)cc1 0.4 nM
